Compounds without any hit were thinned out: in the full panel of roughly 83,000, 20% have a hit.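 For each line, cells grew in 96-well plates with the test compound present at a single concentration for 48 hours.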 A number with no mark means an inactive call. The source made the active and inactive calls.
These compounds were tested on IGROV1 ovarian (assay: NCI-60 one-dose screen, 48 h (100 = growth as untreated, 0 = no growth, -100 = all killed)). Settings: 10 µM unless noted.
Method: Growth inhibition of the IGROV1 human tumor cell line is measured as a screen for anti-cancer activity. Cells are grown in 96 well plates and exposed to the test compound for 48 hours. Compounds are tested at a single concentration, which is 10^-5 M for most compounds. The reported endpoint is percent growth (GI% or GIPRCNT), where numbers from 0 - 100% represent growth inhibition, and numbers from -100% - 0 represent cell death. For example, a value of 40 represents 60% growth inhibition. A value of 0 means no net growth occurred over the course of the experiment. A value of -40 indicates 40% of cells at the beginning of the experiment died by the end of the experiment. A value of -100 means all cells are dead at the end of the experiment.
NCI-60 Human Tumor Cell Lines Screen was performed using the standard one-dose NCI protocol, which is described in more detail at https://dtp.cancer.gov/discovery_development/nci-60/default.htm.
Compounds with GIPRCNT values below 10 were considered active. Activity score was based on GIPRCNT using the following formula: […]
Score is 0 for GIPRCNT values of 100 or above, 50 for GIPRCNT values of 0, and 100 for GIPRCNT values of -100.

Compound | growth
O=C(CCc1nnc2sc(Cc3ccccc3Cl)nn12)c1nc2ncccc2[nH]1 | 79.6%
COc1ccc(C2=NN(/C=C3\SC(=O)NC3=Nc3ccc(F)cc3)C(c3ccc(F)cc3)C2)cc1 (stereo not given) | 97.9%
O=C1NC(=O)C(=Cc2cn(Cc3cn(Cc4ccc(Cl)cc4Cl)nn3)c3ccccc23)C(=O)N1 | 85.7%
Cc1nc(Nc2ccccn2)sc1C(=O)/C=C/c1ccc(Cl)cc1 | 13.9%
Cn1cc([C@@H]2Nc3ccc4[nH]ncc4c3[C@H]3[C@H]4CCC(C4)[C@H]32)c(C(F)(F)F)n1 | 56.7%
COc1ccc(/C=C2\N=C(c3ccccc3)N(c3ccc(-c4nc5ccc(C)cc5s4)cc3)C2=O)cc1 | 58.6%
O=C(Nc1ccc(Cl)cc1F)c1cc(F)ccc1O | 17.5%
Cc1cccc2c(=O)c3c(sc12)c(NCCCNCCO)nc1ccccc13 | 15.1%
COc1ccc(-c2nocc2-c2cccs2)cc1 | 102%
COC(=O)/C(CCC=C(C)C)=C1\[C@@H](OC(C)=O)C[C@@]2(C)[C@H]1CC(=O)N[C@H]1[C@@]3(C)CCNC(=O)[C@@H](C)[C@@H]3CC[C@@]12C | 105%
CC(=O)Nc1nc2c(s1)CCc1c-2cn(S(=O)(=O)c2ccccc2)c1-c1ccccc1 | 97.2%
CCOC(=O)c1sc(-c2ccc(OS(=O)(=O)c3ccccc3[N+](=O)[O-])c(C=O)c2)nc1C | 3.88% (active)
COc1cc(C2C(C#N)=C(N)OC3=C2C(=O)c2ccccc2C3=O)cc(OC)c1OC (stereo not given) | 47.7%
COc1cc(NC(=O)CCSc2nc3ccccc3c(=O)n2CCc2ccccn2)cc(OC)c1OC | 99.8%
CCC(C)(C)C(=O)O[C@H]1C[C@@H](C)C=C2C=C[C@H](C)[C@H](CC[C@@H]3CC=CC(=O)O3)[C@H]21 | 97.2%
CC1=CCC(OC(=O)C(C)(C)CCC(O)(C(=O)OC2(C(C)C)CCC3(C)OC3C2)C(C)C)(C(C)C)CC1 (stereo not given) | -60.5% (active)
NC(=O)CSc1nc(-c2ccc(F)cc2)cc(-c2ccco2)n1 | 94%
CCc1ccc(CNCC(O)c2ccccc2)cc1 (stereo not given) | 41.1%
O=C1/C(=C/c2ccc(O)cc2)COc2ccc(O)cc21 | 97.3%
COC(=O)/C(CCC=C(C)C)=C1\[C@@H](OC(C)=O)C[C@@]2(C)[C@H]1C[C@@H](O)[C@H]1[C@@]3(C)CC[C@H](NCCCNCCCCNCCCN)[C@@H](C)[C@@H]3CC[C@@]12C | 41.9%

Compound | growth
CCn1c(Cc2ccccc2Nc2c(Cl)cccc2Cl)nnc1SCC(=O)NN1C(=O)/C(=C/c2cccc(OC)c2OC)SC1=S | 99%
O=C1OC(c2ccccc2)(c2ccccc2)c2ccsc21 | 107%
O=C(Nc1ccc(N2CCNCC2)cn1)c1[nH]ncc1Nc1ncnc2sc3c(c12)CCC3 | 77.6%
COC(=O)/C(CCC=C(C)C)=C1\[C@@H](OC(C)=O)C[C@@]2(C)[C@H]1C[C@@H](O)[C@H]1[C@@]3(C)CC[C@H](NC(=O)c4cnccn4)[C@@H](C)[C@@H]3CC[C@@]12C | 107%
Cc1ccc(Cc2cnc(NC(=O)CN3C(=O)/C(=C\c4ccccc4)SC3=S)s2)cc1 | 105%
CC[C@@H](C)[C@H](NC(=O)Cn1cc(CNC(=O)[C@@H](NC(=O)OCc2ccccc2)C(C)C)nn1)C(=O)O | 113%
N[C@@H](CC/[N+]([O-])=N/O)C(=O)O | 93.3%
Cn1c(/C=C(\C#N)c2ccccc2)nc2c(N3CCOCC3)nc(Cl)nc21 | -61.7% (active)
COC(=O)[C@H](NC(=O)C1(C)CCC[C@]2(C)[C@H]3C[C@H]4C(C(C)C)=C[C@]3(CC[C@@H]12)[C@@H]1C(=O)CCC(=O)[C@@H]14)C(C)C (stereo not given in full) | 91.9%
COc1ccc(/C=C/C(=O)c2ccc(Nc3nc(NCCO)nc(Nc4ccc(Cl)cc4)n3)cc2)cc1 | 98%
CCOC(=O)C1=C(C)N=c2s/c(=C\c3ccccc3O)c(=O)n2C1c1ccc(OC)c2ccccc12 (stereo not given) | 16.3%
CC1=C(C(=O)OCC2CCN(C(=O)OC(C)(C)C)CC2)[C@@H](c2cccc(C#N)c2)C2=C(CC(C)(C)CC2=O)N1 | 45.4%
CCOc1ccc(Nc2ccnc3cc(Cl)ccc23)cc1 | 14.9%
COc1ccc2sc(N(Cc3cccnc3)C(=O)c3ccc(C#N)cc3)nc2c1 | 98.1%
O=C(c1nc2ccccc2[nH]1)C1C(c2ccc([N+](=O)[O-])cc2)C2CC3CCCCC3N2[C@@]12C(=O)Nc1cc(Cl)ccc12 (stereo not given in full) | 24.9%
CN(O)c1nc(N(C)O)nc(N2CCOCC2)n1 | 20.1%
O=C(O)CCC(=O)c1ccc(C2CCCCCC2)cc1 | 101%
COC(=O)/C(CCC=C(C)C)=C1\[C@@H](OC(C)=O)C[C@@]2(C)[C@H]1CC(=O)[C@H]1[C@@]3(C)CC[C@H](NCc4ccccc4)[C@@H](C)[C@@H]3CC[C@@]12C | 73.4%
NCCOc1ncccc1/C=C1\c2ccccc2-c2ccc(F)cc21 | 26.1%
O=C(CN1C(=O)/C(=C\c2ccc(Cl)cc2)SC1=S)Nc1ncc(Cc2ccc(Cl)cc2)s1 | 103%
